Common to all, as to test: NCI-60 one-dose screen, 48 h (100 = growth as untreated, 0 = no growth, -100 = all killed)
What all share (conditions): 10 µM unless noted

In assay [1] the test system is T-47D breast.
Assay [2] relates to BT-549 breast.
Assay [3] has as its system MDA-MB-435 melanoma.
Assay [4] concerns SW-620 colon.
For assay [5], the system named is MCF7 breast.
The subject of assay [6] is HCT-116 colon.
For assay [7], the system named is HCC-2998 colon.
Assay [8] deals with KM12 colon.

Compounds without any hit were thinned out: in the full panel of roughly 83,000, 20% have a hit.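 Cells were grown in 96-well plates and exposed to the test compound at a single concentration for 48 hours; results are reported as percent growth, with values below 10 considered active.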 A number with no mark means an inactive call. Activity calls are given as the source filed them.

For `COc1ccc(F)cc1/C=C/C(=O)/C=C(/C=C/c1cc(F)ccc1OC)OB(F)F`, the growth was 36.4% in assay [1]; 33.7% in assay [2]; 2.57% (active) in assay [3]; 14.1% in assay [4]; 29.2% in assay [5]; 0.9% (active) in assay [6]. For the same compound, the growth was 104% in assay [7] and 73.6% in assay [8].
As to `O=C(Nc1cccc(Cl)c1)Nc1cccc(Cn2c(=O)[nH]c3ccc(Oc4ncccn4)cc3c2=O)c1`, the growth was 16.3% in assay [1]; 48% in assay [2]; 42.6% in assay [3]; 72.3% in assay [4]; 35.8% in assay [5]; 22.9% in assay [6]. Besides, the growth in assay [7] is 69.7%; in assay [8], 29.5%.
In the case of `Cc1cc(C(=O)Nc2ncc(Cc3cccc(C(F)(F)F)c3)s2)c2ccccc2n1`, the growth is 12.1% in assay [1]; 34.7% in assay [2]; -27.3% (active) in assay [3]; 17.3% in assay [4]; 10.2% in assay [5]; 18% in assay [6]. Moreover, the figures for the growth in assay [7] and in assay [8] were 25.6% and 15.5%, respectively.
With `CCOC(=O)c1cc(C)n(-c2ccc(C(=O)O)cc2)c1C`, the growth in assay [1] is 102%; in assay [2], 76.1%; in assay [3], 107%; in assay [4], 64.4%; in assay [5], 67.1%; in assay [6], 67.5%. The growth is 133% in assay [7] and 95.3% in assay [8].
As to `COc1cc(-c2cncn2-c2ccc(-c3nc4ccc(F)cc4s3)cc2)ccc1F`, the growth in assay [1] is 76.3%; in assay [2], 85.3%; in assay [3], 87.4%; in assay [4], 54.3%; in assay [5], 64.3%; in assay [6], 37.7%. The growth in assay [7] is 80.2%; in assay [8], 81.7%.
Regarding `OB1OCc2cc(/C=C/c3cccc(C(F)(F)F)c3)ccc21`, the growth was 20.4% in assay [1]; 8.09% (active) in assay [2]; 20.8% in assay [3]; 15.5% in assay [4]; 21.8% in assay [5]; 0.518% (active) in assay [6]. In addition, the growth in assay [7] was 32.5%; in assay [8], 14.6%.
Consider `COc1ccc(-c2nc3cc(C(=O)NCc4ccccc4)ccc3n2C2CCCCC2)cc1`, for which the growth is 68.2% in assay [1]; 80.9% in assay [2]; 81.7% in assay [3]; 94.9% in assay [4]; 76.6% in assay [5]; 82.9% in assay [6]. The figures for the growth in assay [7] and in assay [8] were 79.3% and 57.4%, respectively.
Regarding `CC1CCN(CCOc2ccc(CNc3ccc4nc(CCC5CCCCC5)[nH]c4c3)cc2)CC1`, the growth in assay [1] is -32.8% (active); in assay [2] it was 68.4%; in assay [3], -43.4% (active); in assay [4], 13.9%; in assay [5], 5.38% (active); in assay [6], 13.7%. In addition, the growth is -50.5% (active) in assay [7] and 44% in assay [8].
Take `COc1cc2c(c(OC)c1OC)CCC(c1cccc(C(=O)Nc3ccc(C#N)cc3)c1)O2` (configuration not stated): the growth in assay [1] is 3.61% (active); in assay [2], 27.2%; in assay [3], 36.6%; in assay [4], 86.7%; in assay [5], 32.5%; in assay [6], 48.8%. The growth is 73.1% in assay [7] and 60.6% in assay [8].
In the case of `CCOC(=O)c1cc2c(n1C)-c1nc(NC(C)=O)sc1CCC2`, the growth in assay [1] is 51.8%; in assay [2], 71.8%; in assay [3] it was 98.5%; in assay [4], 93.3%; in assay [5], 61.6%; in assay [6] it was 75.4%. In addition, the growth in assay [7] was 113%; in assay [8] it was 87.7%.
For the compound `O=C(CSc1nc2sc3c(c2c(=O)n1-c1ccccc1)CCCCC3)N/N=C/c1cccc([N+](=O)[O-])c1`, the growth in assay [1] was 64.1%; in assay [2], 38.1%; in assay [3], 72.9%; in assay [4] it was 52.4%; in assay [5], 45.9%; in assay [6] it was 4.84% (active). Besides, the growth in assay [7] was 98%; in assay [8], 47.6%.
`O=C(O)c1cn(C2CC2)c2cc(N3CCN(C(=O)N(c4ccccc4)c4nc(-c5ccccc5)cs4)CC3)c(F)cc2c1=O`: the growth in assay [1] is 11.4%; in assay [2], -13% (active); in assay [3] it was 8.3% (active); in assay [4], 20.7%; in assay [5], 6.99% (active); in assay [6], 5.04% (active). For the same compound, the growth in assay [7] was 16.5%; in assay [8], 5.03% (active).
`CCOc1ccc(NC(=O)CSc2oc(-c3ccccc3)nc2S(=O)(=O)c2ccc(C)cc2)cc1`: the growth in assay [1] is 57.4%; in assay [2], 94%; in assay [3], 87.4%; in assay [4] it was 74.3%; in assay [5], 61.9%; in assay [6] it was 23.8%. For the same compound, the growth in assay [7] was 82.6%; in assay [8] it was 65.4%.
For `Cc1ccc(C2=Nc3c(N)ncnc3NC(c3cccc(Nc4ccnc5cc(C(F)(F)F)ccc45)c3)C2)cc1` (configuration not stated), the growth was 38.4% in assay [1]; 53.6% in assay [2]; -55.4% (active) in assay [3]; 12.3% in assay [4]; 8.09% (active) in assay [5]; 12.6% in assay [6]. Also, the growth in assay [7] was 31%; in assay [8], 15.9%.

Values taken from PubChem BioAssay (NCI).
